Activity calls are given as the source filed them. The call rests on the fitted dose curve; in most records, active means well fitted activation curve with a large enough effect; inconclusive means small, poorly fitted or top-dose-only effect; inactive means no such curve, though single readings can be large or run the other way.
Biological target: Parathyroid hormone/parathyroid hormone-related peptide receptor (Homo sapiens) (UniProt Q03431)
Assay: qHTS for PTHR1 Agonists: Optimization Screen against the NCGC LOPAC library (AID 1347079)
Settings: HEK293 GP2 PTHR1 GloSensor cAMP luminescence, 1 h; series mostly up to 57.1 µM
Excerpt: The goal of the proposed studies is to discover new compounds that act as potent agonists on the parathyroid hormone receptor type-1 (PTHR1). The PTHR1 plays critical roles in maintaining blood calcium and phosphate levels, as well as in controlling bone remodeling. PTHR1 agonists could thus be useful for treating diseases such as hypoparathyroidism and osteoporosis. In the former disease, an agonist drug would help maintain normal blood calcium and phosphate levels under conditions of parathyroid hormone deficiency. In the latter disease, an agonist drug would stimulate new bone formation and thus reduce the risk of fracture, under conditions of bone fragility, as occurs in aging. We performed an optimization assay of the quantitative high-throughput screening (qHTS) for the parathyroid hormone receptor type-1 (PTHR1) against the NCGC LOPAC library collection of […] compounds using a unique HEK-293-derived cell line (GP2) that expresses the PTHR1 and a GloSensor cAMP reporter construct. Increase in signal (activation / agonist) is the desired outcome for compounds of interest. NIH Chemical Genomics Center [NCGC] NIH Molecular Libraries Probe Production Centers Network [MLPCN] MLPCN Grant: P01 DK011794 Assay Submitter (PI): Thomas Gardella PhD, Massachusetts General Hospital
Reagents / Controls: M-PTH (1-15) peptide hormone fragments was provided by the assay provider and was used as a control. Column 1 was treated with M-PTH titration (1:2 dilution) beginning with a final concentration of 10uM. Column 2 was treated with M-PTH final concentration of 10uM. Columns 3 and 4 were treated with DMSO only to assess background and noise signal. Assay Steps: Four microLiter of cells suspension was dispensed in a 1536-well assay plate at a final density of 3000 cells/well. The plates were incubated overnight, after which 4uL of 0.5mM of BloTium Luciferin plus 0.5mM IBMX was added. Next, the plate was incubated at 37C for 1hr before 23nL of compound (at various final concentrations from 40uM to 0.32uM) and control were added using a 1536-well array Kalypsys pin-tool. The treated plates were again incubated at 37C for another hour. Luminescence signal was obtained using the PerkinElmer ViewLux plate reader after 15min or room temperature incubation.

Parathyroid hormone/parathyroid hormone-related peptide receptor (Homo sapiens), sequence (Q03431 whole entry, looked up): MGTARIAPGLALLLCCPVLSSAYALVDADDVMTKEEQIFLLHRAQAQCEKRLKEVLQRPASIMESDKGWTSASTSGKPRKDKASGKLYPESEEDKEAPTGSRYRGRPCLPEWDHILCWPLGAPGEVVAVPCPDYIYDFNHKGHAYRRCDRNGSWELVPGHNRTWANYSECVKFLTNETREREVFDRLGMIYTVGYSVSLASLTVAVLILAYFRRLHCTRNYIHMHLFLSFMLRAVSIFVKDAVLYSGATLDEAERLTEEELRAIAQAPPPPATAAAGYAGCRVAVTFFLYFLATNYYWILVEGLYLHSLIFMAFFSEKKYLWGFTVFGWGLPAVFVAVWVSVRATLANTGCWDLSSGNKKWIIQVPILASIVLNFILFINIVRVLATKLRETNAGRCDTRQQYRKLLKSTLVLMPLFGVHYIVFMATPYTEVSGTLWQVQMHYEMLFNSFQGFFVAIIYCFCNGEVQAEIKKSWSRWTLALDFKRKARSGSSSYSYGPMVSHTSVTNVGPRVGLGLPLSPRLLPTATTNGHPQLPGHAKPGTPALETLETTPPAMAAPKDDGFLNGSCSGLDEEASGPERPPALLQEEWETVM

| SMILES | outcome |
| --- | --- |
| Cc1ncc(CNC(=O)N(CCCl)N=O)c(N)n1 | inactive |
| COc1ccc(C(CN(C)C)C2(O)CCCCC2)cc1 (stereo not given) | inactive |
| O=c1[nH]c2ccccc2n1C1CCN(CCCC(c2ccc(F)cc2)c2ccc(F)cc2)CC1 | inactive |
| CCCN1CCC[C@@H]2Cc3nc(N)ncc3C[C@H]21 | inactive |
| CCC1(C2=NCCN2)Cc2ccccc2O1 (stereo not given) | inactive |
| C=C(C)[C@H]1Cc2c(ccc3c2O[C@@H]2COc4cc(OC)c(OC)cc4[C@@H]2C3=O)O1 | inactive |
| CC[C@@H](CO)NC(=O)[C@@H]1C=C2c3cccc4[nH]cc(c34)C[C@H]2N(C)C1 | inactive |
| Cc1ccc(S(=O)(=O)N[C@@H](CCCCN)C(=O)CCl)cc1 | inactive |
| NCC(O)c1ccc(O)cc1 (stereo not given) | inactive |
| Cc1cccc(C)c1NC1=NCCCS1 | inactive |
| C[C@@H]1O[C@@H](O[C@H]2C[C@@H](O)[C@]3(CO)[C@H]4[C@H](O)C[C@]5(C)[C@@H](C6=CC(=O)OC6)CC[C@]5(O)[C@@H]4CC[C@]3(O)C2)[C@H](O)[C@H](O)[C@H]1O | inactive |
| COc1ccccc1N1CCNCC1 | inactive |
| NN=C(N)N | inactive |
| NCC1(CC(=O)O)CCCCC1 | inactive |
| CC(=O)[C@H]1CC[C@H]2[C@@H]3CC[C@H]4C[C@](C)(O)CC[C@]4(C)[C@H]3CC[C@]12C | inactive |
| CN1C[C@H](CNC(=O)OCc2ccccc2)C[C@@H]2c3cccc4c3c(cn4C)C[C@H]21 | inactive |
| CC(=O)[C@H]1CC[C@H]2[C@@H]3CC[C@H]4C[C@H](O)CC[C@]4(C)[C@H]3C(=O)C[C@]12C | inactive |
| c1ccc2c(c1)OCC(C1=NCCN1)O2 (stereo not given) | inactive |

| SMILES | outcome |
| --- | --- |
| Fc1ccc(C(OCCN2CCN(CCCc3ccccc3)CC2)c2ccc(F)cc2)cc1 | inactive |
| Nc1ccncc1 | inactive |
| N#CC(C#N)=Cc1ccc(O)c(O)c1 | inactive |
| CC(CCc1ccccc1)NC(C)C(O)c1ccc(O)cc1 (stereo not given) | inactive |
| O=c1[nH]c2ccccc2n1CCCN1CCC(n2c(=O)[nH]c3cc(Cl)ccc32)CC1 | inactive |
| CC[C@@H](CO)NC(=O)[C@@H]1C=C2c3cccc4c3c(cn4C)C[C@H]2N(C)C1 | inactive |
| CC(O)(CS(=O)(=O)c1ccc(F)cc1)C(=O)Nc1ccc(C#N)c(C(F)(F)F)c1 (stereo not given) | inactive |
| COC[C@H]1OC(=O)c2coc3c2[C@@]1(C)C1=C(C3=O)C2CCC(=O)[C@@]2(C)C[C@H]1OC(C)=O (stereo not given in full) | inactive |
| Cc1cccc(C)c1NC(=O)CN1CCCC1=O | inactive |
| C[C@]12CCC(=O)C(O)=C1CC[C@@H]1[C@@H]2CC[C@]2(C)C(=O)CC[C@@H]12 | inactive |
| CNCC(O)c1ccc(O)cc1 (stereo not given) | inactive |
| CCCC(C)(COC(N)=O)COC(=O)NC(C)C (stereo not given) | inactive |
| NCC(CC(=O)O)c1ccc(Cl)cc1 (stereo not given) | inactive |
| c1ccc(C2CC2)c(OCC2=NCCN2)c1 | inactive |
| CC(C)=CCOc1c2occc2cc2ccc(=O)oc12 | inactive |
| CCCN1CCC[C@@H]2Cc3[nH]ncc3C[C@H]21 | inactive |
| O=C1NCN(c2ccccc2)C12CCN(CC1COc3ccccc3O1)CC2 (stereo not given) | inactive |
